Test results from PubChem BioAssay AID925 (National Center for Advancing Translational Sciences (NCATS), 2007).
“And” between values parts separate entries of the source, which are not always exact repeats. Identical values can stand only once. Screen size: about 65,000 compounds; about 40 (0.06%) were called active. Calls come from the whole dose curve; as a rule, active = well fitted activation curve with a large enough effect; inconclusive = small, poorly fitted or top-dose-only effect; inactive = flat fitted curve, though single readings scatter. The sample as a whole holds a higher share of actives than the screen did.

Test: qHTS Assay for Modulators of Hemoglobin Beta Chain Splicing; note: 0% is about no effect
Settings: HBB splicing reporter cell assay, EGFP reporter with mutant IVS2-654 intron; Potency: activation; series mostly up to 46.1 µM; activation: at the top concentration
Text: NIH Chemical Genomics Center [NCGC]
NIH Molecular Libraries Screening Centers Network [MLSCN]
PI Name: Dr. Ryszard Kole
Modulation of Alternative Splicing as Therapy
Abnormal splicing is associated with a number of diseases, including cancer and genetic diseases such as cystic fibrosis, muscular dystrophy and beta-thalassemia. Alteration of disease associated splicing patterns provides a promising target for treatment. […] Mutations in the second intron of the beta-globin gene at positions are clinically relevant and cause mis-splicing which results in an out of frame gene product.
EGFP-654 and 705 HeLa Cells as screen system.
HeLa cell lines were stably transfected with a construct in which the EGFP (enhanced green fluorescent protein) cDNA was interrupted by the second intron of the beta-globin gene (IVS2-654). The ISV2 intron contains mutations which cause mis-splicing of EGFP and premature termination of EGFP which results in a nonfluorescent protein product. […] Expression of the transgene was driven by the CMV promoter. We concluded that a low molecular weight compound, which restored correct splicing of intron 2 would also generate functional EGFP protein, resulting in a fluorescent signal. Thus, the HeLa cells that express the EGFP-654 construct can be used for high throughput screening of a chemical library.
NCGC Assay Protocol Summary:
High Throughput Screening. Freshly thawed HeLa EGFP-654 cells were seeded in 5 ul of optimem media (Invitrogen) containing 2 % fetal calf serum (Hyclone) and 1x penicillin/streptomycin (Invitrogen) at a concentration of 500 cells per well in 1536-well plates. Cells were incubated overnight at 37C in 5% CO2. The next day, cells were treated with DMSO, 500 nM antisense ISV2 654 PNA control oligo, or library compound and allowed to grow at 37C in 5% CO2 for 2 days. The PNA oligo blocked the mutation site in the intron and allowed proper (wild type) splicing to occur, resulting in full length EGFP expression and also allowed for optimization of the assay parameters. Plates were read in the Acumen Explorer (TTP Labtech) using 488 nm laser excitation and 500-520 nm emission PMT filter in a 1 x […] capture mode. Fluorescnet Fluorescent objects ranging in size from […] were measured and the total peak GFP intensity for each well was used for data analysis.
Keywords: Thalassemia, beta-thalassemia, beta-globin, EGFP, ISV2 654, ISV2 705, SSO, PNA, antisense, splicing, MLSMR, MLSCN, NIH Roadmap, qHTS, NCGC

activation, inactive:
CCCCCCN(C(=O)CCCCCN1C(=O)NC(c2ccc(C(F)(F)F)cc2)C(C(=O)OCc2ccccc2)=C1C)C(C(=O)NCCCC)c1ccc(OCC(=O)OC)c(C(=O)OC)c1 (centres undefined) -0.619%
C[C@H](CCC(=O)O)[C@H]1CC[C@@H]2[C@H]3CC[C@H]4C[C@H](O)CC[C@@]4(C)[C@@H]3CC[C@@]21C 1.15% [at 9.22 µM, normalised to 500 nM splice-correcting PNA]
CC(C)=CCC/C(C)=C/CO/N=C1/C[C@@H](O)[C@@H](O)[C@@H]2[C@@H]3C(=O)N(C(C)(C)C)C(=O)[C@H]3CC[C@H]12 -1.71% [at 9.22 µM, normalised to 500 nM splice-correcting PNA]
CCCn1c(-c2ccc(F)cc2)nc2c(NCC3CCCN3CC)nc(C)nc21 (centres undefined) 0.529%
CN1C(=O)C[C@H](c2ccccc2)C1=O 0.654% [at 20.6 µM, normalised to 500 nM splice-correcting PNA]
Cc1cccc(C(=O)O)c1[N+](=O)[O-] -0.133%
O=C(O)CC(C(=O)O)C(CC(=O)O)C(=O)O (centres undefined) 1.17%
CS(=O)(=O)N1CCC[C@@]2(CCN(c3ccncc3)C2)C1 0.825%
CN(C)c1cc2c(Nc3ccc4c(cnn4Cc4ccccc4)c3)ncnc2cn1 0.878%
CCCCNc1nc(C)nc2c1nc(-c1ccccc1)n2CCCCN(CC)CC
O=C(c1ccco1)N1CCC[C@@]2(CCN(Cc3nccs3)C2)C1 0.678%
CCCCC/C=C/C=C/C=O 1.32%
CCCn1c(C)nc2c(NCCCCN(CC)CC)nc(C)nc21 -0.385%
NCC(=O)[C@@H](O)[C@H](O)[C@H](O)CO 0.718% [at 9.22 µM, normalised to 500 nM splice-correcting PNA]
O=S(=O)(c1ccccc1)N1CCC2(CC1)CN(Cc1nccs1)C2 1.28%
O=C1[C@H]2[C@H]3[C@H](O)[C@H](O)C/C(=N/OCc4ccccc4)[C@H]3CC[C@@H]2C(=O)N1Cc1ccccc1 0.171% [at 9.22 µM, normalised to 500 nM splice-correcting PNA]
c1ccc(CSCCc2ccncc2)cc1 2.45% [at 9.22 µM, normalised to 500 nM splice-correcting PNA]
CC(C)(C)NCC[C@@H](O)c1cc(C(F)(F)F)nc2c(C(F)(F)F)cccc12 0.766% [at 9.22 µM, normalised to 500 nM splice-correcting PNA]
COc1ccc2[nH]cc(CCNc3nc(-c4cccc(NS(C)(=O)=O)c4)nc4ccccc34)c2c1 -1.42%
CN/C(=C\[N+](=O)[O-])NCCSCc1csc(CN(C)C)n1 -1.87% [at 20.6 µM, normalised to 500 nM splice-correcting PNA]
NC[C@@H]1O[C@H](O[C@@H]2[C@H](O[C@@H]3O[C@H](CO)[C@@H](COC[C@H]4O[C@@H](CN)[C@@H](O)[C@@H](O)[C@@H]4N)[C@@H]3O)[C@@H](O)[C@@H](N)C[C@H]2N)[C@@H](N)[C@H](O)[C@@H]1O 0.609% [at 20.6 µM, normalised to 500 nM splice-correcting PNA]
COc1ccc(NC(=O)N2CC3(CCN(C(C)=O)CC3)C2)cc1 1.24%
COc1cccc(-c2cc(NCCc3c[nH]c4ccc(OC)cc34)ncn2)c1 -0.561%
CO[C@@H]1COC(=O)[C@H](Cc2ccccc2)NC(=O)C/C=C\[C@@H](C)[C@H](OC)COC(=O)[C@@H](C)NC(=O)C/C=C\[C@H]1C 1.42% [at 9.22 µM, normalised to 500 nM splice-correcting PNA] and 0.127% [at 9.22 µM, normalised to 500 nM splice-correcting PNA]
Cc1c2c(nc3ccccc13)-c1cccc(=O)n1C2 1.36%
FC(F)(F)c1ccccc1-c1nc(-n2ccnc2)c2ccccc2n1
S=c1[nH]nc(SCc2ccccc2Cl)c2[nH]cnc12 3.49% [at 9.22 µM, normalised to 500 nM splice-correcting PNA]
COc1ccc(-c2nc3cnc(Oc4ccccc4)nc3n(Cc3cccs3)c2=O)cc1 0.4%
COc1ccc(CNc2ncnc3ccc(-c4cccnc4)cc23)c(OC)c1 -0.216%
O=C(O)[C@@H](O)Cc1ccccn1 2.62% [at 9.22 µM, normalised to 500 nM splice-correcting PNA]
COc1ncc2nc(-c3ccc(Cl)cc3)c(=O)n(-c3ccccc3)c2n1 0.498%
CC(C)C[C@@H](CC(=O)N[C@@H](CCC(=O)O)CC(=O)O)NC(=O)[C@@H]1CCCC[C@H]1NC(=O)C[C@@H](NC(=O)C[C@H](CO)NC(=O)[C@@H]1CCCC[C@H]1N)C(C)C 3.3%
COc1ccc(C(=O)N/N=C2/C(=O)c3c(C)cc(C)cc3CC2(C)C)cc1 3.55% [at 9.22 µM, normalised to 500 nM splice-correcting PNA]
Cc1[nH]c(N)nc(=S)c1CCCNc1ccccc1 0.0064% [at 9.22 µM, normalised to 500 nM splice-correcting PNA]
O=C(c1cnccn1)N1CCC2(CCN(Cc3cc(C(F)(F)F)cc(C(F)(F)F)c3)CC2)CC1 -0.133%
CO[C@H]1COC(=O)C/C=C\[C@H](C)COC(=O)[C@@H](OCc2ccccc2)/C=C\[C@@H]1C 1.62% [at 9.22 µM, normalised to 500 nM splice-correcting PNA]
COC(=O)c1ccc(C(NC(=O)OCc2ccccc2)/C(C)=C/[C@@H](C)C(=O)NCc2cc(C)on2)cc1 (some centres undefined) 0.55%
C[N+]1(CCN=C=NC2CCCCC2)CCOCC1 6.02% [at 9.22 µM, normalised to 500 nM splice-correcting PNA]
CCCNC(=O)OC[C@@H]1O[C@H](c2ccccc2)C=C[C@@H]1Oc1ccc(OC)cc1 -1.16% [at 9.22 µM, normalised to 500 nM splice-correcting PNA]
